Assay results from PubChem BioAssay AID1159580 (chemical genetic matrix, 2015).
“And” between values parts separate entries of the source, which are not always exact repeats. Equal entries are not always repeated. Among all 5,500 compounds or so, about 2,000 (36%) were called active. Not shown: some 18% with an inconclusive outcome. Rule as the data show it: active = normalized growth mostly below about 0.91 (no sharp cut-off); inconclusive = no clear call, values can overlap the other calls; inactive = mostly above about 0.92. This is one part of the list.

Assay: chemical genetic growth profiling, strain panel (AID 1159580);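 also: tested at 20 µM; growth read once vehicle control cultures reached saturation at 30 °C; 1 = growth at the plate median or of vehicle wells; lower values mean less growth of the strain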
Conditions: S. cerevisiae deletion strains, growth OD

Measured: normalized growth

O=C(CCBr)N1CCN(C(=O)CCBr)CC1
inactive: locus YAL013W, strain DEP1, active compounds read low 1 | locus YAL021C, strain ccr4, active compounds read low 1.02 | locus YAL026C, strain drs2, active compounds read low 1.01 | locus YAL030W, strain snc1, active compounds read low 1.02 | locus YBL061C, strain skt5, active compounds read low 1.02 | locus YBR009C, strain hhf1, active compounds read low 1.02 | locus YBR021W, strain FUR4, active compounds read low 0.998 | locus YBR023C, strain chs3, active compounds read low 1.03 | locus YBR171W, strain sec66, active compounds read low 1.04 | locus YBR229C, strain ROT2, active compounds read low 1 | locus YBR231C, strain swc5, active compounds read low 1.02 | locus YBR279W, strain paf1, active compounds read low 1.02 | locus YCL011C, strain gbp2, active compounds read low 1.02 | locus YCL016C, strain dcc1, active compounds read low 1.02 | locus YCL029C, strain bik1, active compounds read low 1 | locus YCL061C, strain MRC1, active compounds read low 1.01 | locus YCL069W, strain vba3, active compounds read low 1.02 | locus YCR088W, strain abp1, active compounds read low 1.01 | locus YDL005C, strain med2, active compounds read low 1.02 | locus YDL035C, strain GPR1, active compounds read low 1.01 | locus YDL040C, strain nat1, active compounds read low 1.02 | locus YDL074C, strain BRE1, active compounds read low 1 | locus YDL101C, strain DUN1, active compounds read low 1.01 | locus YDL134C, strain PPH21, active compounds read low 1.01 | locus YDL185W, strain tfp1, active compounds read low 0.988 | locus YDL192W, strain arf1, active compounds read low 1.01 | locus YDR001C, strain nth1, active compounds read low 1.01 | locus YDR069C, strain doa4, active compounds read low 1.02 | locus YDR101C, strain arx1, active compounds read low 1.01 | locus YDR137W, strain rgp1, active compounds read low 1.05 | locus YDR159W, strain sac3, active compounds read low 1.01 | locus YDR162C, strain NBP2, active compounds read low 1.01 | locus YDR195W, strain ref2 1.02 | locus YDR297W, strain sur2, active compounds read low 1.02 | locus YDR318W, strain mcm21, active compounds read low 0.996 | locus YDR334W, strain swr1, active compounds read low 1.02 | locus YDR335W, strain msn5, active compounds read low 1.02 | locus YDR388W, active compounds read low 0.995 | locus YDR392W, strain spt3, active compounds read low 1.03 | locus YDR502C, strain sam2, active compounds read low 0.998 | locus YEL003W, strain gim4, active compounds read low 1.02 | locus YEL037C, strain rad23, active compounds read low 1.01 | locus YEL061C, strain CIN8 (second series), active compounds read low 1.02 | locus YEL061C, strain CIN8, active compounds read low 1 | locus YER015W, strain faa2, active compounds read low 1.02 | locus YER016W, strain bim1, active compounds read low 1.02 | locus YER110C, active compounds read low 0.993 | locus YER111C, strain swi4, active compounds read low 1.02 | locus YER155C, strain BEM2 (second series), active compounds read low 1.02 | locus YER155C, strain BEM2, active compounds read low 1.01 | locus YER167W, strain BCK2, active compounds read low 1.01 | locus YFR010W, strain ubp6, active compounds read low 1.01 | locus YGL078C, strain dbp3, active compounds read low 0.995 | locus YGL086W, strain mad1, active compounds read low 0.991 | locus YGL167C, strain pmr1, active compounds read low 1.02 | locus YGL173C, strain kem1, active compounds read low 1.02 | locus YGL227W, strain vid30, active compounds read low 1.02 | locus YGL240W, strain doc1, active compounds read low 1.02 | locus YGL248W, strain PDE1, active compounds read low 1 | locus YGL253W, strain hxk2, active compounds read low 1 | locus YGR135W, strain pre9, active compounds read low 0.99 | locus YGR229C, strain SMI1, active compounds read low 0.99 | locus YGR252W, strain gcn5, active compounds read low 0.934 | locus YHR013C, strain ard1, active compounds read low 1.04 | locus YHR027C, strain rpn1, active compounds read low 1.01 | locus YHR030C, strain SLT2, active compounds read low 1.01 and 1 | locus YHR079C, strain IRE1 (second series), active compounds read low 0.995 | locus YHR079C, strain IRE1, active compounds read low 0.997 | locus YHR094C, strain hxt1, active compounds read low 0.996 | locus YHR129C, strain ARP1, active compounds read low 1.01 | locus YHR142W, strain chs7, active compounds read low 1.02 | locus YHR200W, strain rpn10, active compounds read low 0.994 | locus YIL066C, strain RNR3, active compounds read low 1.02 | locus YIL073C, strain SPO22, active compounds read low 1.04 | locus YIL125W, strain kgd1, active compounds read low 0.987 | locus YIR030C, strain dcg1, active compounds read low 1 | locus YJL092W, strain hpr5, active compounds read low 1.01 | locus YJL095W, strain BCK1 (second series), active compounds read low 1.01 | locus YJL095W, strain BCK1, active compounds read low 1.01 and 0.998 | locus YJL115W, strain asf1, active compounds read low 1 | locus YJL129C, strain trk1, active compounds read low 1.02 | locus YJL134W, strain LCB3, active compounds read low 1.01 | locus YJL154C, strain vps35, active compounds read low 1.02 | locus YJL164C, strain tpk1, active compounds read low 1.02 | locus YJL166W, strain qcr8, active compounds read low 1.02 | locus YJL168C, strain set2, active compounds read low 0.998 | locus YJL187C, strain SWE1 (second series), active compounds read low 1.02 | locus YJL187C, strain SWE1, active compounds read low 1.02 | locus YJR043C, strain POL32, active compounds read low 1.01
